# Experimental data: PubChem BioAssay (EPA / NIEHS)
# Records with an inconclusive call do not appear. The source made the active and inactive calls. Rule for the calls, unless noted: active = hit-call score of the fitted dose curve at least 0.9, where 1 is the maximum; inactive = score below 0.9.
# Columns and labels:
# [1] = read-out: TIMP metallopeptidase inhibitor 2 (TIMP2), TIMP2 (gene 7077); assay: BSK_hDFCGF_TIMP2: BioMAP Diversity Plus: hDFCGF Assay for TIMP metallopeptidase inhibitor 2 (TIMP2) Biomarker Activity (AID 2284289); conditions: primary human foreskin fibroblasts
# Summary of the method: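 Primary human foreskin fibroblasts in the hDFCGF system, dosed for 24 h; TIMP-2 level measured by ELISA, fitted in the positive direction against DMSO; cytotoxicity checked in parallel by sulforhodamine B total protein staining.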
# [2] = read-out: Interleukin-1 alpha (IL1a), IL1A (gene 3552); assay: BSK_IMphg_IL1a: BioMAP Diversity Plus: IMphg Assay for Interleukin-1 alpha (IL1a) Biomarker Activity (AID 2284290); conditions: primary human endothelial cells with macrophages
# Summary of the method: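 Human venular endothelial cells co-cultured with macrophages, IMphg system. IL-1α is measured by ELISA 24 h after dosing and fitted in the positive direction against DMSO. Cytotoxicity is assessed by SRB staining of parallel cultures.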
# [3] = read-out: E-selectin (Homo sapiens) (UniProt P16581); assay: BSK_IMphg_ESelectin: BioMAP Diversity Plus: IMphg Assay for Eselectin Biomarker Activity (AID 2284291); conditions: primary human endothelial cells with macrophages
# Summary of the method: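 Human venular endothelial cell–macrophage co-culture, E-selectin measured by ELISA 24 h after chemical dosing. Signal fitted in the positive direction against DMSO as negative control and baseline.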
# [4] = BSK_IMphg_SRB: Viability Assessment in the BioMAP Diversity Plus: IMphg Assay (AID 2284292); conditions: primary human endothelial cells with macrophages;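 note: measured one day after compound addition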
# Summary of the method: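 Human venular endothelial cells with macrophages, 24 h after chemical dosing; total protein by 0.1% SRB staining after 10% TCA fixation, read at 560 nm. Positive-direction fitting versus DMSO baseline.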
# [5] = read-out: Macrophage colony-stimulating factor (MCSF), CSF1 (gene 1435); assay: BSK_IMphg_MCSF: BioMAP Diversity Plus: IMphg Assay for Macrophage colony-stimulating factor (MCSF) Biomarker Activity (AID 2284293); conditions: primary human endothelial cells with macrophages
# Summary of the method: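 Co-culture of human venular endothelial cells and macrophages, 24 hours of chemical exposure. M-CSF quantified by ELISA, with parallel SRB total-protein staining for cytotoxicity; activity fitted relative to DMSO.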
# [6] = BSK_IMphg_SRB.Mphg: Macrophage Viability Assessment in the BioMAP Diversity Plus: IMphg Assay (AID 2284295); conditions: primary human endothelial cells with macrophages
# Summary of the method: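 Venular endothelial cells co-cultured with macrophages, read 24 h after dosing. Total protein measured by 0.1% SRB staining after 10% TCA fixation, absorbance at 560 nm. Fitted in positive direction against DMSO baseline.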
# [7] = read-out: Thrombomodulin, THBD (gene 7056); assay: BSK_LPS_Thrombomodulin: BioMAP Diversity Plus: LPS Assay for Thrombomodulin Biomarker Activity (AID 2284296); conditions: primary human HUVEC with PBMC
# Summary of the method: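 Human umbilical vein endothelial cells co-cultured with PBMC and stimulated with LPS; cell-surface thrombomodulin measured by ELISA 24 hours after compound. Gain or loss versus DMSO; cytotoxicity checked by SRB staining in parallel cultures.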
# CD69, CD69 (gene 969) = assay: BSK_LPS_CD69: BioMAP Diversity Plus: LPS Assay for CD69 Biomarker Activity (AID 2284303); conditions: primary human HUVEC with PBMC
# Summary of the method: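 Human umbilical vein endothelial cells co-cultured with PBMC under LPS stimulation, chemical exposure 24 h; cell-surface CD69 measured by ELISA and fitted in the positive direction versus DMSO.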
# TTR (gene 7276) = assay: CCTE_GLTED_hTTR_0.5uM: CCTE's human Transthyretin (hTTR) Inhibition Assay, with 0.5uM TTR, Great Lakes Toxicology and Ecology Division (GLTED) Lab (AID 2284320)
# Summary of the method: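 Cell-free displacement assay in which human TTR at 0.5 uM was incubated with test chemical for 2 h. Displacement of the ANSA probe was read by fluorescence at 380 nm excitation/475 nm emission. Loss of signal was fitted in the positive direction versus DMSO.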
# [8] = Tanguay_ZF_120hpf_CRAN: Oregon State University Tanguay Lab 120 Hour Post-fertilization zebrafish Assay for Craniofacial Malformation (AID 2284397)
# Summary of the method: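 Dechorionated Tropical 5D wild-type zebrafish embryos, one per well, were statically exposed from 6 to 120 hpf at 28C in 0.64% DMSO, with 5uM trimethyltin chloride as positive control. Craniofacial malformation was scored present/absent by brightfield microscopy, relative to DMSO.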
# [9] = Tanguay_ZF_120hpf_AXIS: Oregon State University Tanguay Lab 120 Hour Post-fertilization zebrafish Assay for Axial Malformation (AID 2284398)
# Summary of the method: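 Dechorionated 5D wild-type zebrafish embryos exposed statically, one per well, from 6 to 120 hpf at 28C, 0.64% DMSO. Axial malformation scored as present/absent by brightfield microscopy at 120 hpf; dead embryos not scored.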
# [10] = Tanguay_ZF_120hpf_EDEM: Oregon State University Tanguay Lab 120 Hour Post-fertilization zebrafish Assay for Edema Malformation (AID 2284400)
# Summary of the method: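 Dechorionated Tropical 5D wild-type embryos, one per well, statically exposed from 6 to 120 hpf at 28C in 0.64% DMSO. Edema scored present/absent by brightfield microscopy at 120 hpf; dead embryos not scored; fit versus DMSO.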
# [11] = CCTE_Mundy_HCI_iCellGluta_NOG_NeuriteLength: CCTE's Neurite Outgrowth Assay in iCellGluta cells for Neurite Length, Mundy Lab (AID 2284318; active = hit-call score of the fitted dose curve at least 0.9, where 1 is the maximum)
# Summary of the method: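 Automated high-content imaging of betaIII-tubulin (Alexa Fluor-488) and Hoechst-stained cells gave neurite length, normalized to the DMSO baseline.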
# [12] = CCTE_Mundy_HCI_iCellGluta_NOG_NeuriteCount: CCTE's Neurite Outgrowth Assay in iCellGluta cells for Neurite Count, Mundy Lab (AID 2284342; active = hit-call score of the fitted dose curve at least 0.9, where 1 is the maximum;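 note: chemical exposure about 48 hours starting 2 hours after plating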)
# IYD (gene 389434) = assay: CCTE_GLTED_hIYD: CCTE's human Iodotyrosine Deiodinase (xIYD) Inhibition Assay, Great Lakes Toxicology and Ecology Division (GLTED) Lab (AID 2284317; active = hit-call score of the fitted dose curve at least 0.9, where 1 is the maximum;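 note: cell-free human IYD enzyme made in baculovirus insect cells; iodide freed from monoiodotyrosine measured by cerium arsenite color change at 420 nm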)
# Summary of the method: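 Human IYD expressed in a baculovirus-insect cell system was incubated 3 h with monoiodotyrosine and test chemical. Released iodide, separated on Dowex columns, was quantified by the Sandell-Kolthoff reaction at 420 nm; plates were normalized to MNT and DMSO/NaOH controls.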
# [13] = CCTE_Deisenroth_5AR_NBTE_donor: CCTE's 5alpha-reductase NanoBRET Target Engagement Assay […], Deisenroth Lab (AID 2284319); conditions: actives raise or lower the signal
# Summary of the method: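 In this secondary endpoint, donor luminescence from SRD5A2-NanoLuc in transfected HEK293T flags artifacts. Test chemical (10 nM - 29.9 uM) is present five hours, tracer the last two; mock-tracer wells run plate-matched; data fitted bidirectionally against DMSO.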
# [14] = CCTE_Deisenroth_5AR_NBTE_acceptor: CCTE's 5alpha-reductase NanoBRET Target Engagement Assay - Autofluorescence Screen, Deisenroth Lab (AID 2284321); conditions: actives raise or lower the signal;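 note: compound fluorescence in the acceptor channel under 460 nm excitation flags autofluorescence artifacts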
# Summary of the method: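 Acceptor-channel fluorescence flags artifacts, with excitation fixed at 460 nm. Nominal 100 uM chemical samples were read in triplicate runs, and signal changes were fitted in both directions relative to DMSO.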
# SRD5A2 (gene 6716) = assay: CCTE_Deisenroth_5AR_NBTE_ratio: CCTE's 5alpha-reductase NanoBRET Target Engagement Assay - Ratio, Deisenroth Lab (AID 2284322); conditions: actives raise or lower the signal
# Summary of the method: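 Reverse-transfect HEK293T with pNLF1-C-SRD5A2, express 20 h. Pre-incubate cells with chemical 3 h (8-point series, 10 nM - 29.9 uM, duplicate). Add testosterone tracer, 2 h more. Add substrate/inhibitor, read donor and acceptor emission.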
# SERPINA7 (gene 6906) = assay: CCTE_GLTED_hTBG: CCTE's human Thyroxine-binding Globulin (TBG) Inhibition Assay, Great Lakes Toxicology and Ecology Division (GLTED) Lab (AID 2284343; active = hit-call score of the fitted dose curve at least 0.9, where 1 is the maximum;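 note: active chemicals lower fluorescence versus DMSO baseline by displacing probe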)
# Summary of the method: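 Cell-free binding assay in which human TBG is incubated with test chemical for 2 hours and displacement of the fluorescent probe ANSA is read at 380 nm excitation/475 nm emission. Activity is fitted against DMSO as the negative control.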
# E-selectin (Homo sapiens), sequence (P16581 whole entry, looked up): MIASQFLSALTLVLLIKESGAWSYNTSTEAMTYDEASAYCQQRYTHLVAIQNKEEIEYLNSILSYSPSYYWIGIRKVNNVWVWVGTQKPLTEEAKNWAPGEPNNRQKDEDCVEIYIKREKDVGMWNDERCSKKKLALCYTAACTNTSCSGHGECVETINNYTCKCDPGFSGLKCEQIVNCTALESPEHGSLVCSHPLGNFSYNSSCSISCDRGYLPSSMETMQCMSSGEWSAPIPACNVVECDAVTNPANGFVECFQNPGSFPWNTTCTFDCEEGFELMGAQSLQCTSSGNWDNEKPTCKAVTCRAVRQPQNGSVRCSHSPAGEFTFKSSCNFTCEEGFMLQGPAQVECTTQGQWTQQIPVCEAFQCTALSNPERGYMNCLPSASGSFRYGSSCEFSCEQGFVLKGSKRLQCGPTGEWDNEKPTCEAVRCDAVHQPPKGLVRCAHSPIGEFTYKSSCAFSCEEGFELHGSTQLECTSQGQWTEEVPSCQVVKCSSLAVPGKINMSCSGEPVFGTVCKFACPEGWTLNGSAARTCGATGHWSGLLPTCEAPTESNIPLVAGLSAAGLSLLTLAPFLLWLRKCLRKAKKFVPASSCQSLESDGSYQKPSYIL
structure (smiles),measurement,setting,value
O=S(=O)(O)CCC(F)(F)C(F)(F)C(F)(F)C(F)(F)F,outcome,[1],inactive
same,outcome,[2],inactive
same,outcome,[3],inactive
same,outcome,[4],inactive
same,outcome,[5],inactive
same,outcome,[6],inactive
same,outcome,[7],inactive
same,outcome,"CD69, CD69 (gene 969)",inactive
same,AC50,TTR (gene 7276),2.1 µM (active)
same,outcome,[8],inactive
same,outcome,[9],inactive
same,outcome,[10],inactive
OCCCCC(F)(F)C(F)(F)C(F)(F)C(F)(F)F,outcome,[1],inactive
same,outcome,[2],inactive
same,outcome,[3],inactive
same,outcome,[4],inactive
same,outcome,[5],inactive
same,outcome,[6],inactive
same,outcome,[7],inactive
same,outcome,"CD69, CD69 (gene 969)",inactive
same,outcome,[11],inactive
same,outcome,[12],inactive
same,outcome,[8],inactive
same,outcome,[9],inactive
same,outcome,[10],inactive
CCCCCCCCCCCCC[N+](C)(C)Cc1ccccc1,AC50,IYD (gene 389434),70.8 µM (active)
same,AC50,[13],18.2 µM (active)
same,AC50,[14],17.2 µM (active)
same,AC50,SRD5A2 (gene 6716),68.9 µM (active)
O=C(O)C(F)(F)OC(F)(F)C(F)(F)OC(F)(F)C(F)(F)OC(F)(F)F,outcome,[1],inactive
same,outcome,[2],inactive
same,outcome,[3],inactive
same,outcome,[4],inactive
same,outcome,[5],inactive
same,outcome,[6],inactive
same,outcome,[7],inactive
same,outcome,"CD69, CD69 (gene 969)",inactive
same,AC50,TTR (gene 7276),0.23 µM (active)
same,AC50,SERPINA7 (gene 6906),18.6 µM (active)
O=C(Cl)C(F)(F)C(F)(F)C(F)(F)C(F)(F)C(F)(F)C(F)(F)C(F)(F)F,outcome,[1],inactive
same,outcome,[2],inactive
same,outcome,[3],inactive
same,outcome,[4],inactive
same,outcome,[5],inactive
same,outcome,[6],inactive
same,outcome,[7],inactive
same,outcome,"CD69, CD69 (gene 969)",inactive
same,AC50,TTR (gene 7276),0.599 µM (active)
O=C(O)C(F)(F)C(F)(F)C(F)(F)OC(F)(C(F)(F)F)C(F)(F)F,outcome,[1],inactive
same,outcome,[2],inactive
same,outcome,[3],inactive
same,outcome,[4],inactive
same,outcome,[5],inactive
same,outcome,[6],inactive
same,outcome,[7],inactive
same,outcome,"CD69, CD69 (gene 969)",inactive
same,AC50,TTR (gene 7276),0.321 µM (active)
same,outcome,[12],inactive
same,outcome,[8],inactive
same,outcome,[9],inactive
same,outcome,[10],inactive
O=C1C=CC(=O)N1c1ccccc1,AC50,[13],50 µM (active)
same,AC50,[14],50 µM (active)
same,AC50,SRD5A2 (gene 6716),22.3 µM (active)
CCc1cc(Cc2cc(CC)c(N)c(CC)c2)cc(CC)c1N,AC50,SERPINA7 (gene 6906),8.5 µM (active)
O=C(Cl)C(F)(F)C(F)(F)C(F)(F)C(F)(F)C(F)(F)C(F)(F)F,outcome,[1],inactive
same,outcome,[2],inactive
same,outcome,[3],inactive
same,outcome,[4],inactive
same,outcome,[5],inactive
same,outcome,[6],inactive
same,outcome,[7],inactive
same,outcome,"CD69, CD69 (gene 969)",inactive
same,AC50,TTR (gene 7276),0.685 µM (active)
